Screens from PubChem BioAssay.
Shown are actives, neighbours in structure and some others; about 5.3% of the full set was active somewhere.
Coupling enz – coupling enzyme interference in Giardia aldolase counter-screen; coupling enzyme system counterscreen, AmpLite Red fluorescence; activity change, negative = inhibition, % at 58.2 µM, hits read low; 290,000 tested, 0.67% active; in the data active = activity change below about -30%
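Counterscreen of the coupled detection system alone, without aldolase: glyceraldehyde-3-phosphate coupling enzymes plus AmpLite Red readout. Compounds at 57.5 uM final, 10 min RT preincubation, 20 min RT reaction, fluorescence 525/598 nm.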
Tau fluor counter – counter-screen for tau fibril formation inhibitors | Potency, µM (series often up to 57.7 µM) | tau K18 P301L Alexa594 fluorescence, heparin fibrillization | 280,000 tested, 0.93% active; also: nearly all actives have a fitted effect of over 55% in size
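Human K18 P301L tau (15 uM unlabeled plus 0.24 uM Alexa 594-labeled, final) in 100 mM sodium acetate pH 7 was mixed with compound and 20 uM heparin and incubated 6 hr at 37 C.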
Sfp PPTase inh – blocks B. subtilis Sfp PPTase activity; Q9F4F7; Biochemical Sfp PPTase activity, qHTS; Potency, µM, actives largely listed as inhibitors; 310,000 tested, 3.5% active; AID 1490;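 also: the enzyme is Sfp with the accession as filed and its product quenches rhodamine fluorescence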
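Reaction rates are the 30-min fluorescence difference (ex 525, em 598 nm) in wells containing 15 nM Sfp, 5 uM rhodamine-CoA and 12.5 uM BHQ-2-YbbR at pH 7.6 with 10 mM MgCl2.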
KDM4E inh – inhibitors of human JMJD2E histone demethylase; 230,000 tested, 1.6% active; JMJD2E catalytic domain, FDH-coupled NADH fluorescence (FDH is formaldehyde dehydrogenase); B2RXH2; Potency, µM (titrated, usually from 57.1 µM), usual class: inhibitors; active = well fitted inhibition curve with a large enough effect, not every such curve was filed as active; inconclusive = small, poorly fitted or top-dose-only effect, or another doubt; inactive = no such curve, though single readings can be large or run the other way; also: nearly all actives have a fitted effect of over 50% in size
Target sequence (B2RXH2 1-337 limits assumed): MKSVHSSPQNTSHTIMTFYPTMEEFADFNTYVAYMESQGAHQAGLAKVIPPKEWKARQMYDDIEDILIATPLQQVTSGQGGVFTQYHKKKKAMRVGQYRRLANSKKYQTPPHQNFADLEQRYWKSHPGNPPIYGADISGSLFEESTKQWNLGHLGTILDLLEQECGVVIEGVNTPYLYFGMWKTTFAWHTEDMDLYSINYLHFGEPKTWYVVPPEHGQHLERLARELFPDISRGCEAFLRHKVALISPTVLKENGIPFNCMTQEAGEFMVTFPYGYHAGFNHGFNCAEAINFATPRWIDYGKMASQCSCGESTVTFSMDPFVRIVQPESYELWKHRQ
Tau fibril FP – inhibitors of human tau fibril formation | P10636 | K18 P301L tau heparin fibrillization, Alexa594 FP, 6 h | Potency, µM (top dose mostly 57.7 µM), actives largely listed as inhibitors | 280,000 tested, 0.39% active | AID 1468; also: nearly all actives have a fitted effect of over 55% in size
Target sequence (P10636 561-689 P618L limits assumed): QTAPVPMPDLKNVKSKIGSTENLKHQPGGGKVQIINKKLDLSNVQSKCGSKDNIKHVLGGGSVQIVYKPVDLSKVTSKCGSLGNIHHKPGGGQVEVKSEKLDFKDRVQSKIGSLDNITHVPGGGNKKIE
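Recombinant K18 P301L […], labeled with Alexa 594 at 0.24 uM over 15 uM unlabeled; heparin inducer 20 uM final; 37 C, 6 hr; FP endpoint.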
Tau ThT inhib – tau fibrillization inhibition (ThT binding) | Potency, µM (doses to about 57.4 µM), most hits filed as inhibitors | P10636 | 270,000 tested, 2.1% active | recombinant tau K18 P301L, heparin-induced fibrillization, ThT fluorescence; also: nearly all actives have a fitted effect of over 55% in size
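Fibril formation assay: tau K18 P301L at 15 uM with trace Alexa 594 label, heparin inducer 20 uM, pH 7 sodium acetate buffer, 37 C for 6 hr; endpoint ThT signal.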
Numbers stand for hits; i = inactive; ? = inconclusive; nt = not tested or not shown; [ ] = dose if it differs, or a comment. Unless noted, calls follow the shape of the dose curve; as a rule, active = well fitted curve in the direction sought with a large enough effect; inconclusive = small, poorly fitted or top-dose-only effect, or another doubt; inactive = no such curve, though single readings can be large; an effect the other way counts as inactive or inconclusive.

SMILES | Coupling enz | Tau fluor counter | Sfp PPTase inh | KDM4E inh | Tau fibril FP | Tau ThT inhib
CCCCS(=O)(=O)N1C2=NC(C(=O)OC)=C(C(=O)OC)[C@@H]3Nc4ccccc4[C@]23C[C@H]1C(=O)OC | i | i[11.6 µM] | i | i[11.4 µM] | i[11.6 µM] | i[11.5 µM]
CCN1C(=O)/C(=C\c2cccs2)C(C(=O)OC)=C1C | i | i | i | i | i | ?
Cc1cc2nc3c(=O)[nH]c(=O)nc-3n(C[C@H](O)[C@H](O)[C@H](O)COP(=O)(O)OP(=O)(O)OC[C@H]3O[C@@H](n4cnc5c(N)ncnc54)[C@H](O)[C@@H]3O)c2cc1C | nt | nt | i | nt | nt | nt
CC(N)(C(=O)O)c1cccc(CC(=O)O)c1 (centres undefined) | nt | i | i | nt | i | i
CC(=O)c1cccc(Nc2nc(-c3cccc(C)c3)nc3ccccc23)c1 | nt | 2.8µM[quencher] | nt | nt | 7.1µM | i
S=c1[nH]nc(-c2cccnc2)n1/N=C/c1ccco1 | i | i | 40µM | i | ? | i
NC(=O)CSc1nc2ccccc2c(=O)n1Cc1ccco1 | i | i | i | i | i | i
C=CCN1CCc2cc(O)c(O)cc2[C@H](c2ccccc2)C1 | i | i | ? | 25.1µM | i | ?
COc1ccc2c(c1OC)C(=O)N1N=C(c3ccc(-c4ccccc4)cc3)CC21 (centres undefined) | i | i | i | i | i | ?
S=C(NCc1ccc2c(c1)OCO2)Nc1ccc(-c2nc3ccccc3[nH]2)cc1 | i | 13µM[quencher] | i | ? | ? | ?
O=c1c(-c2ccc([N+](=O)[O-])cc2)coc2c(O)c(O)ccc12 | i | i | i | 14µM | i | nt
C=CCn1c(NC(=O)c2ccc(Br)o2)c(S(=O)(=O)c2ccccc2)c2nc3ccccc3nc21 | i | i | i | ? | ? | 20µM
N#Cc1c(C#N)c(O)c2ccccc2c1O | i | i | 13µM | ? | ? | 14µM
Cc1nc(-c2ccccc2)sc1-c1n[nH]c(=S)n1C | i | i | i | ? | i | i
COc1c(Cl)cc(C(=O)Nc2cccc(-c3nc4ccccc4[nH]3)c2)cc1Cl | nt | ? | nt | nt | 22.4µM | ?
Cc1c(C2=CCN(S(=O)(=O)c3ccc(CC(C)C)cc3)CC2)c2ccccc2n1CC(=O)N1CCCC1 | nt | i | nt | nt | i | i
COc1ccc(C2=NN(C(=O)c3ccncc3)C(c3ccccc3O)C2)cc1 (centres undefined) | i | nt | 14.1µM | nt | nt | nt
COc1cc(/C=C(/C#N)c2nc3ccccc3[nH]2)ccc1OCc1ccc(C(=O)O)o1 | nt | i | ? | i | i | i
COc1ccc(Nc2ncc(C(=O)Nc3ccc(F)cc3F)c3ccccc23)cc1 | nt | 11µM[quencher] | nt | nt | ? | ?
Cc1ccccc1/C=C/C1=NCCN1 | nt | i | nt | 17.8µM | i | i
CCCCCCCCCCOC(=O)Cn1c(COc2ccc(OC)cc2)[n+](C)c2ccccc21 | i | nt | 35µM | nt | nt | nt
COc1ccc(-c2nc3cc(NC(=O)Cc4ccc(Cl)cc4)ccc3o2)cc1OC | nt | i | nt | nt | i | i
Cc1ccc(C)c(N2CCN(S(=O)(=O)c3ccc(C(=O)N(C)C)s3)CC2)c1 | nt | i | nt | nt | i | i
O=C(/C=C/c1ccncc1)c1cc(Cl)ccc1O | i | ? | i | ? | i | 28µM
C=CCOC(=O)C(C(=O)CC)C(NC(=O)OC)c1ccc(F)cc1 (centres undefined) | i | i[11.6 µM] | i | nt | i[11.6 µM] | i[11.5 µM]
SMILES | Coupling enz | Tau fluor counter | Sfp PPTase inh | KDM4E inh | Tau fibril FP | Tau ThT inhib
CN(C)C=Nc1c(Br)cc(Br)c2nonc12 | -43 | i | i | i | ? | ?
CCOc1ccc(NC(=O)CC2C(=O)N(C)C(=S)N2Cc2ccco2)cc1 (centres undefined) | i | i | i | i | i | i
CC1=NN2C(=N)/C(=C\c3cc(C)n(-c4cccc(C)c4)c3C)C(=O)N=C2S1 | i | i | i | ? | i | ?
Cc1ccc(C(=O)NN2C(=O)/C(=C/c3cn(C)c4ccccc34)SC2=S)cc1 | i | i | i | i | i | i
NC(=O)CN1C(=O)/C(=c2\sc3nc(=O)c(Cc4ccccc4)nn3c2=O)c2ccccc21 | i | i[11.6 µM] | 11.2µM | i | i[11.6 µM] | nt
COc1cccc(-c2nc(NC3CC3)c3ccccc3n2)c1 | i | nt | i | nt | nt | nt
COc1ccccc1-c1cn[nH]c(=S)n1 | i | i | 44.7µM | i | i | ?
CC(C)(C)C1=CC=C(C(C)(C)C)C(=O)C1=O | -60 | ? | 1.6µM | i | 18µM | 18µM
O=C(Nc1ccc(F)cc1)[C@H](CSCc1ccccc1)N1Cc2ccccc2C1=O | nt | i | nt | nt | i | i
CC/C=C/[C@@H](c1ccccc1)[C@H](C)C(O)CC(=O)SC(C)(C)C (some centres undefined) | i | nt | i | nt | nt | nt
O=C(Nc1cccc(S(=O)(=O)Nc2ccccc2F)c1)c1ccc2ccccc2n1 | i | ? | 8.91µM | i | ? | ?
COc1ccc(C2c3c(oc4ccc(F)cc4c3=O)C(=O)N2Cc2ccc3c(c2)OCO3)cc1 (centres undefined) | nt | i | nt | nt | i | i
Cn1c(=O)[nH]c(=O)c2c1nc(SCCO)n2CC(O)COc1ccccc1 (centres undefined) | i | i | 5µM | i | i | i
N#C/C(=C\c1c[nH]c2ccccc12)C(=O)NC1CC1 | i | nt | i | nt | nt | nt
COc1ccc(NC(=S)NCCc2ccccc2)c(C)c1 | i | nt | i | nt | nt | nt
COc1ccc(OCc2nn3c(-c4cccc(OC)c4)nnc3s2)cc1 | i | i | ? | i | i | ?
O=C(Nc1sc2c(c1C(=O)O)CCCCC2)c1ccccc1 | -38 | i | 40µM | i | i | i
CC1OC(Oc2c(-c3cc(O)c(O)c(O)c3)oc3cc(O)cc(O)c3c2=O)C(O)C(O)C1O (centres undefined) | -47 | ? | 7.9µM | i | i | ?
O=C1CCCC(O)=C1N=Nc1ccc(C(=O)O)cc1 | i | i | i | ? | i | ?
CSc1ccc(N=Nc2c(C)[nH]n(C)c2=O)cc1 | i | i | i | i | i | 8.9µM
